About 83,000 compounds went through this panel and 20% of them were active in at least one assay; those are over-represented in the sample as a whole.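 The test compound was applied at a single concentration to cells in 96-well plates for 48 hours, and percent growth was recorded.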 Values without a mark were called inactive. The source made the active and inactive calls.
tested on: SK-MEL-28 melanoma; test: NCI-60 one-dose screen, 48 h (100 = growth as untreated, 0 = no growth, -100 = all killed); settings: 10 µM unless noted
Experimental: Growth inhibition of the SK-MEL-28 human tumor cell line is measured as a screen for anti-cancer activity. Cells are grown in 96 well plates and exposed to the test compound for 48 hours. Compounds are tested at a single concentration, which is 10^-5 M for most compounds. The reported endpoint is percent growth (GI% or GIPRCNT), where numbers from 0 - 100% represent growth inhibition, and numbers from -100% - 0 represent cell death. For example, a value of 40 represents 60% growth inhibition. A value of 0 means no net growth occurred over the course of the experiment. A value of -40 indicates 40% of cells at the beginning of the experiment died by the end of the experiment. A value of -100 means all cells are dead at the end of the experiment.
NCI-60 Human Tumor Cell Lines Screen was performed using the standard one-dose NCI protocol, which is described in more detail at https://dtp.cancer.gov/discovery_development/nci-60/default.htm.
Compounds with GIPRCNT values below 10 were considered active. Activity score was based on GIPRCNT using the following formula: […]
Score is 0 for GIPRCNT values of 100 or above, 50 for GIPRCNT values of 0, and 100 for GIPRCNT values of -100.

Going from `CN1C=CN(Cc2ccc(-c3ccccn3)nc2)[CH-]1.CN1C=CN(Cc2ccc(-c3ccccn3)nc2)[CH-]1.[Au+3]` to `COc1ccc(Nc2ncccc2C(=O)NCc2cn(Cc3cccc(Oc4ccccc4)c3)nn2)c(OC)c1`, the growth rises from 50.7% to 61.8%.

Going from `CN(C)c1ncnc2c1ccn2C1OC(CO)C(O)C1O` (stereo not given) to `C=C(C)[C@@H]1C[C@H](O)Cc2cc(F)ccc2N1`, the growth rises from 82.5% to 103%.

Going from `CNC(=S)NNC(=O)C1CC1` to `CCCCN(CCCC)C(=O)CC`, the growth rises from 113% to 114%.

Going from `CCOC(=O)c1c(NS(=O)(=O)c2ccc(C)cc2)sc2c1CCC1(C2)OCCO1` to `Cc1ccc(NS(=O)(=O)c2cc(C)ccc2C)cc1`, the growth falls from 101% to 61.5%.

Going from `Cc1c(C(=O)/C=C/c2csc3ccccc23)[n+](=O)c2ccccc2n1[O-]` to `N/C(=N\S(=O)(=O)c1ccccc1)Nc1nc2ccccc2s1`, the growth rises from 105% to 109%.

`COc1cc2c(cc1O)CCN1C[C@@H](CC(C)C)[C@@H](O)C[C@@H]21` and `N[C@H]1CN(C(=O)c2cc3cc(Br)c(F)c(F)c3[nH]2)C[C@@H]1O` are the same in growth: 106% for the first, 106% for the second.

Compared with `CC12CCCC(CC(=O)c3[nH]c4ccccc4c31)C2` (stereo not given), `O=c1[nH]c(-c2ccccc2)nc(CN2CCCCC2)c1O` is higher in growth: 53% for the first, 111% for the second.

Compared with `COc1cc(C2C3=C(COC3=O)Nc3cc4c(cc32)OCO4)cc2c1OCO2` (stereo not given), `COc1ccc(-c2[nH]nc(N)c2-c2cc(OC)c3c(c2)OCO3)cc1` is lower in growth: 65.3% for the first, 60% for the second.

Compared with `Clc1cc(Cl)cc(-c2ccc(-c3ccc(/C=N/NC4=NCCN4)cc3)s2)c1`, `Fc1ccc(Nc2ncnc3ccc(-c4cnc5[nH]ccc5c4)cc23)cc1Cl` is lower in growth: 97.3% for the first, 57.4% for the second.

First: CC(C)c1ccc2occ(C=C3C(=O)NC(=O)NC3=O)c(=O)c2c1
Second: NC1N=C(SCC(=O)N2CCN(c3cc4c(cc3F)c(=O)c(C(=O)O)cn4C3CC3)CC2)NC(=O)/C1=C/c1ccc(Cl)cc1 (stereo not given)
The growth of the first is lower: 99.8% for the first, 110% for the second.

First: Clc1cc2c(nn1)Nc1ccccc1S2
Second: O=C1C(Cl)=C(Nc2ccccn2)C(=O)c2ccccc21
The growth of the first is higher: 109% for the first, 34.8% for the second.

Compared with `CN(CCCCCl)P(=O)(OCc1ccc([N+](=O)[O-])o1)C(F)(F)C[C@H](NC(=O)CNC(=O)c1ccc(N=[N+]=[N-])cc1)C(=O)NCCc1ccc(O)cc1` (stereo not given in full), `COc1ccc(S(=O)(=O)NCCCNc2nccc(-n3ccc4cccnc43)n2)cc1` is higher in growth: 63.9% for the first, 104% for the second.

Compared with `Cc1nc2ncccc2nc1Nc1ccc(S(=O)(=O)Nc2cncs2)cc1`, `ClC(Cl)c1nc(-c2cccnc2)n2nc(-c3ccccc3)cc2n1` is lower in growth: 110% for the first, 73.4% for the second.

Going from `Cc1ccc(-c2csc(NC(=O)CCCCl)n2)cc1` to `Cc1ccc2ccccc2c1C[n+]1ccccc1`, the growth rises from 107% to 110%.

Going from `O=C(O)c1nc(-c2ccccc2)oc1N1CCOCC1` to `CN1C(=O)N(C)C2C1NN=c1s/c(=C\C=C\c3ccccc3)c(=O)n12` (stereo not given), the growth falls from 98.7% to 68.4%.

First: COc1cc(/C=C/C(=O)N2CCN(C(=O)/C=C/c3cc(OC)c(OC)c(OC)c3)CC2)cc(OC)c1OC
Second: COc1ccc(S(=O)(=O)n2ccc(-c3ccc4c(c3)CCC(C)(C)O4)n2)cc1OC
The growth of the first is higher: 105% for the first, 91% for the second.

Compared with `c1ccc(Nc2nc(Nc3ccccc3)nc(Nc3ccccc3)n2)cc1`, `CCOC(=O)c1ccc2c(c1)nc(-c1ccc(OCc3ccccc3)c(OC)c1)n2-c1cc(C(C)(C)C)[nH]n1` is higher in growth: 79% for the first, 107% for the second.

`CCC1=CCC[C@@]2(C)CCC[C@@]3(C)CCCC(C)(C)[C@]1([O-])[O+]32` was tested, and the growth was 96.8%.

With `COc1ccc(-c2nc(/C=N/Nc3cc(C)nc4ccc(Cl)cc34)c(C)o2)cc1` the growth was -41.3% (active).
For `O=C(Nc1cccc(-n2cc(-c3ccncc3)c(-c3ccc(Cl)c(O)c3)n2)c1)Nc1cc(C(F)(F)F)cc(C(F)(F)F)c1`, the growth was -62.4% (active).
`Cc1cc(N/N=C/c2nc(-c3ccccc3)oc2C)c2cc(Cl)ccc2n1` was tested, and the growth was -96.4% (active).
With `CCN(CC)CCC(CNc1c2ccc(Cl)cc2nc2ccc(OC)cc12)c1ccccc1` (stereo not given) the growth was -100% (active).

`Brc1cccc(-c2cc(-c3ccc4c(c3)OCCCO4)[nH]n2)c1` was tested, and the growth was 76.5% [25 µM].
